# PubChem BioAssay AID434955 (Southern Research Specialized Biocontainment Screening …, 2010)
# Out of some 330,000 compounds screened, about 880 (0.27%) were called active. Roughly 1% stayed inconclusive and do not appear here. No rule for the calls is given here. A selection follows.
# Assay: beta-lactam sensitization of Mtb H37Rv, H37Rv (AID 434955);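 also: growth measured after seven days incubation then overnight dye step; 0% = bacteria only wells and 100% = bacteria with antibiotic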
# Conditions: M. tuberculosis H37Rv growth with meropenem, percent inhibition, at 25 µM
# [1] = measured here: primary screen without meropenem
SMILES,inhibition (stronger effect = higher value),inhibition [1]
CCCCNC(=O)Cn1nc(C)c(S(=O)(=O)N2CCOCC2)c1C,-4.34% (inactive),-4.6%
Fc1ccc(N2N=C(c3cccs3)CC2c2ccco2)c(F)c1 (stereo not given),35.4% (inactive),9.4%
Cc1ccc(N(CC(=O)NC2CCCCC2)C(=O)CCCC(=O)Nc2ccccn2)c(C)c1,-1.33% (inactive),-1.01%
CCSC1=NCCN1C(=O)c1ccc(S(=O)(=O)N(CC)CC)cc1,6.44% (inactive),0.45%
COc1ccccc1-c1oc2ccccc2c1C#CCCCCO,10.7% (inactive),7.25%
CC(C)OC(=O)CN1CCN(c2ccc(Cl)cc2)CC1,-3.97% (inactive),-7.14%
O=C(Nc1cccnc1)c1noc2c1CCCCC2,2.93% (inactive),-8.89%
COc1ccc(S(=O)(=O)N2CCCCC2)cc1NC(=O)c1cc([N+](=O)[O-])ccc1N1CCOCC1,-11.2% (inactive),-3.23%
COC(=O)CC(=O)N1CCN(c2ccc(Cl)c(Cl)c2)CC1,-8.83% (inactive),97.6%
Cc1cccc(NC(=O)C(C)N2C(=O)C3C4CC(C(Br)C4Br)C3C2=O)c1 (stereo not given),-22.1% (inactive),-16.2%
CC(C)c1ccc(NC(=O)CCN2C(=O)c3ccc([N+](=O)[O-])cc3C2=O)cc1,-2.88% (inactive),-6.43%
Cc1nc(COc2cccc(Cl)c2)sc1C(=O)/C=C/N(C)C,-4.65% (inactive),-0.85%
C/C(=N/NC(=O)CSc1ccccn1)c1ccc([N+](=O)[O-])cc1,-3.17% (inactive),6.64%
O=C(NC(=O)c1ccccc1)Nc1ccccc1O,0.65% (inactive),3%
O=C1[C@@H]2C(c3cccnc3)=NO[C@@H]2C(=O)N1c1ccc(Cl)cc1Cl,-5.66% (inactive),0.68%
C[C@@H]1C[C@@H]2O[C@H]2/C=C\C=C\C(=O)Cc2c(Cl)c(O)cc(O)c2C(=O)O1,29.7% (inactive),18.4%
CCc1ccc2[nH]c(=O)c(Cc3ccccc3)c(O)c2c1,-0.83% (inactive),-2.95%
O=C(C1CCCN1S(=O)(=O)c1ccc(Br)cc1)N1CCOCC1 (stereo not given),-1.22% (inactive),0.94%
Cc1c(NC(=O)C(C)OC(=O)c2cc3c4ccccc4n(C)c3s2)c(=O)n(-c2ccccc2)n1C (stereo not given),4.17% (inactive),3.63%
O=C(CSC1CC(=O)N(CCc2ccccc2)C1=O)Nc1ccc(Cl)cc1 (stereo not given),-1.52% (inactive),-3.81%
CCOc1ccc(C(O)Cn2c(=N)n(CCN3CCCCC3)c3ccccc32)cc1 (stereo not given),8.31% (inactive),3.41%
O=S(=O)(Nc1ccc(Cl)cn1)c1cnc(Cl)c(Br)c1,-1.47% (inactive),-1.06%
Cc1cc(NC(=O)OC(C)C)ccc1-c1ccc(NC(=O)OC(C)C)cc1C,0.85% (inactive),-5.74%
CCNC(=O)CC1C(=O)N(c2ccc(OC)cc2)C(=O)N1CCOC (stereo not given),7.04% (inactive),-0.36%
COC(=O)Cc1ccc(NC(=S)NCc2ccco2)cc1,-6.59% (inactive),47.6%

SMILES,inhibition (stronger effect = higher value),inhibition [1]
Cc1cccc([C@@H]2[C@@H]3C(=O)N(C)C(=O)[C@@H]3[C@@H]3C(=O)Nc4ccccc4C(=O)N23)c1,-6.47% (inactive),-0.42%
O=C1c2ccccc2C(=O)N1CCOc1ccc(F)cc1,-2.05% (inactive),-1.56%
Cn1cc(CCC(=O)N2CCCC(C(=O)c3ccc(C(C)(C)C)cc3)C2)cn1 (stereo not given),0.49% (inactive),4.84%
CCSCc1nc(N)nc(NCCc2ccccc2)n1,0.44% (inactive),4.31%
CC(C)(C)C1CCc2c(sc3nc(SCC(N)=O)nc(N)c23)C1 (stereo not given),99.1% (inactive),99.3%
Brc1ccc(Nc2c3c(nc4ncnn24)CCC3)cc1,-0.68% (inactive),-2.17%
O=C(NCC(=O)N1CCN(c2ccccc2O)CC1)c1ccc2ccccc2c1,10.4% (inactive),3.65%
CCN(CCn1cccn1)C(=O)CC1C(=O)NCCN1Cc1cccc(OC)c1OC (stereo not given),-2.12% (inactive),0.4%
CC(C)CCN1CCN(Cc2cn[nH]c2C2CCCCC2)CC1CCO (stereo not given),-6.26% (inactive),2.27%
CC(=O)C[C@@H](O)CC(=O)[C@H]1OC(=O)CCCCCCc2ccccc21,1.26% (inactive),-0.35%
C[C@H](CO)N1C[C@H](C)[C@@H](CN(C)S(=O)(=O)c2ccc(F)cc2)Oc2c(NC(=O)Nc3ccccc3)cccc2C1=O,5.19% (inactive),4.04%
CC1=CC(=O)C=CC1(C)C(Cl)(Cl)Cl (stereo not given),-0.23% (inactive),1.78%
CCC(C)NCC(=O)Nc1ccc([N+](=O)[O-])cc1C(=O)Nc1ccccc1F (stereo not given),-6.32% (inactive),3.29%
CC1CC(C)CN(S(=O)(=O)c2cccc(C(=O)N3C(=O)c4cccc(N)c4C3=O)c2)C1 (stereo not given),-7.74% (inactive),-0.88%
Cc1c(C)c(C)c(S(=O)(=O)N2CCC3(CC2)OCCO3)c(C)c1C,-2.23% (inactive),-3%
C[C@H]1CN([C@@H](C)CO)C(=O)Cc2cc(NS(C)(=O)=O)ccc2O[C@@H]1CN(C)CC1CC1,-11.2% (inactive),2.75%
Cc1ccc2nc(-c3ccc(NC(=O)CN(C)S(=O)(=O)c4ccccc4)cc3)sc2c1,11.9% (inactive),3.33%
CCOC(=O)c1ccc(NC(=O)c2ccc(NC(=O)C3CCCO3)cc2)cc1 (stereo not given),79.3% (inactive),83.3%
CCn1c(/C=N/NC(=O)c2ccc(OC)cc2)nc2ccccc21,99.1% (inactive),99.4%
O=C(Nc1ccc(F)cc1F)N1CCCN(CCOc2ccccc2)CC1,-1.99% (inactive),-0.11%
CSc1sc(C(=O)NNC(=O)c2ccc(Cl)cc2)c2c1C=CCC2,-5.38% (inactive),4.57%
Cc1oc2c(F)c(F)c(F)c(F)c2c1S(=O)(=O)Nc1cccc(C(F)(F)F)c1,5.72% (inactive),5.66%
Cc1ccc(NC(=O)c2nc[nH]c2C(=O)N2CCCCC2)c(C(=O)c2ccccc2)c1,9.07% (inactive),12.6%
O=C1NC(c2ccccc2)CCC1(Cl)Cl (stereo not given),0.94% (inactive),1.7%
COc1ccc(C)cc1NC(=O)C(OC(=O)c1cccc(S(=O)(=O)N(C)c2ccccc2)c1)c1ccccc1 (stereo not given),-1.94% (inactive),9.6%
